Measured values reported in PubChem BioAssay (EPA / NIEHS).
Inconclusive results are not listed. Active and inactive are the calls of the source. Rule for the calls, unless noted: active = hit-call score of the fitted dose curve at least 0.9, where 1 is the maximum; inactive = score below 0.9.

What was measured:
[1] = read-out: Intercellular Adhesion Molecule 1 (ICAM1), ICAM1 (gene 3383); experiment: BSK_3C_ICAM1: BioMAP Diversity Plus: 3C Assay for Intercellular Adhesion Molecule 1 (ICAM1) Biomarker Activity (AID 2283003); conditions: primary human endothelial cells (HUVEC); actives raise or lower the signal
Outline: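 Using DMSO as baseline, bidirectional curve fitting was applied to ICAM-1 ELISA signals from HUVEC in the 3C system, measured 24 h after compound addition.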

[2] = BSK_3C_Proliferation: Cell Proliferation Assessment in the BioMAP Diversity Plus: 3C Assay (AID 2283006); conditions: primary human endothelial cells (HUVEC)
Outline: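 Measured here: sulforhodamine B (0.1%) staining of TCA-fixed sub-confluent umbilical vein endothelial cultures 48 h post-dosing, absorbance 560 nm. DMSO served as negative control and baseline; both signal gain and loss were modelled.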

[3] = target: Peroxisome proliferator-activated receptor gamma (Homo sapiens) (UniProt P37231); experiment: ATG_PPARg_TRANS: Attagene TRANS-FACTORIAL HepG2 Assay for human Peroxisome Proliferator-activated Receptor-gamma (PPARg) (AID 2283007; active = hit-call score of the fitted dose curve at least 0.9, where 1 is the maximum)
Outline: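 Human hepatoma HepG2, transient MRTU transfection, 24 h treatment. mRNA reporter signal by RT-PCR plus capillary electrophoresis, fluorescence detection; fitted for increase over DMSO negative control.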

[4] = target: Nuclear receptor subfamily 1 group I member 2 (Homo sapiens) (UniProt O75469); experiment: ATG_PXR_TRANS: Attagene TRANS-FACTORIAL HepG2 Assay for human Pregnane X Receptor (PXR) (AID 2283008; active = hit-call score of the fitted dose curve at least 0.9, where 1 is the maximum)
Outline: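 Trans-factorial format: exogenous NR-Gal4 fusion activity, not endogenous factor, in transfected human HepG2 liver cells. After 24 h dosing, RNA isolated, reverse-transcribed, amplified and resolved by capillary electrophoresis; induction scored versus DMSO.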

[5] = target: Retinoic acid receptor RXR-alpha (Homo sapiens) (UniProt P19793); experiment: ATG_RXRa_TRANS: Attagene TRANS-FACTORIAL HepG2 Assay for human Retinoid X Receptor alpha (RXRa) (AID 2283012; active = hit-call score of the fitted dose curve at least 0.9, where 1 is the maximum)
Outline: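 Chimeric NR-GAL4 trans-activation in HepG2, 24 h treatment; reporter transcripts quantified by fluorescence on capillary electrophoresis, analysed for upward change from DMSO.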

[6] = read-out: E-selectin (Homo sapiens) (UniProt P16581); experiment: BSK_3C_Eselectin: BioMAP Diversity Plus: 3C Assay for Eselectin Biomarker Activity (AID 2283015); conditions: primary human endothelial cells (HUVEC); actives raise or lower the signal
Outline: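 Human vascular endothelium from umbilical vein is exposed to test chemicals for 24 h. E-selectin levels are read by ELISA and compared with DMSO controls.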

[7] = read-out: Interleukin-1 alpha (IL1a), IL1A (gene 3552); experiment: BSK_BE3C_IL1a: BioMAP Diversity Plus: BE3C Assay for Interleukin-1 alpha (IL1a) Biomarker Activity (AID 2283016); conditions: primary human bronchial epithelial cells; actives raise or lower the signal
Outline: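 Measured in human lung primary bronchial epithelial cells: IL-1a by ELISA at 24 h after dosing, with bidirectional fitting against DMSO.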

[8] = read-out: Monocyte Chemoattractant Protein-1 (MCP1), CCL2 (gene 6347); experiment: BSK_3C_MCP1: BioMAP Diversity Plus: 3C Assay for Monocyte Chemoattractant Protein-1 (MCP1) Biomarker Activity (AID 2283017); conditions: primary human endothelial cells (HUVEC); actives raise or lower the signal
Outline: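 Endothelial cells from human umbilical vein are dosed with chemical, cultured 24 h, then assayed for MCP-1 by ELISA; both increases and decreases are modelled against DMSO controls.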

[9] = read-out: Monocyte Chemoattractant Protein-1 (MCP1), CCL2 (gene 6347); experiment: BSK_4H_MCP1: BioMAP Diversity Plus: 4H Assay for Monocyte Chemoattractant Protein-1 (MCP1) Biomarker Activity (AID 2283018); conditions: primary human endothelial cells (HUVEC); actives raise or lower the signal
Outline: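 Primary human umbilical vein endothelium is exposed to chemical for 24 h before MCP-1 is assayed by ELISA. Concentration-response fitted bidirectionally relative to DMSO.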

[10] = read-out: Human Leukocyte Antigen - DR isotype (HLADR), HLA-DRA (gene 3122); experiment: BSK_3C_HLADR: BioMAP Diversity Plus: 3C Assay for Human Leukocyte Antigen - DR isotype (HLADR) Biomarker Activity (AID 2283019); conditions: primary human endothelial cells (HUVEC); actives raise or lower the signal
Outline: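 Endothelial cells from human umbilical vein are treated with test chemical; after 24 h, HLA-DR levels are measured by ELISA. Data are fitted in both directions using DMSO as the baseline.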

[11] = read-out: Interleukin-8 (IL8), CXCL8 (gene 3576); experiment: BSK_3C_IL8: BioMAP Diversity Plus: 3C Assay for Interleukin-8 (IL8) Biomarker Activity (AID 2283020); conditions: primary human endothelial cells (HUVEC); actives raise or lower the signal
Outline: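 Using DMSO-treated wells as the baseline, bidirectional curve fitting was applied to ELISA-measured IL-8 from human umbilical vein endothelial cultures sampled 24 h after compound addition.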

[12] = read-out: Monokine induced gamma interferon (MIG), CXCL9 (gene 4283); experiment: BSK_3C_MIG: BioMAP Diversity Plus: 3C Assay for Monokine induced gamma interferon (MIG) Biomarker Activity (AID 2283021); conditions: primary human endothelial cells (HUVEC); actives raise or lower the signal;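 for AC50: MIG protein level measured by immunoassay in the treated endothelial cultures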
Outline: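 ELISA-measured MIG in dosed HUVEC 3C cultures at 24 h, analysed by bidirectional fitting with DMSO defining baseline activity.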

[13] = target: human Vitamin D Receptor (VDR), VDR (gene 7421) (UniProt P11473); experiment: ATG_VDR_TRANS: Attagene TRANS-FACTORIAL HepG2 Assay for human Vitamin D Receptor (VDR) (AID 2283022; active = hit-call score of the fitted dose curve at least 0.9, where 1 is the maximum)
Outline: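 Fluorescence of labelled reporter cDNA fragments, resolved by capillary electrophoresis, gives mRNA induction after 24 h treatment of HepG2 cells carrying transfected Gal4-fusion reporter units. Activity is fitted in the positive direction with DMSO as baseline.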

[14] = target: Retinoic acid receptor alpha (Homo sapiens) (UniProt P10276); experiment: ATG_RARa_TRANS: Attagene TRANS-FACTORIAL HepG2 Assay for human Retinoic Acid Receptor alpha (RARa) (AID 2283005; active = hit-call score of the fitted dose curve at least 0.9, where 1 is the maximum)
Outline: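 HepG2 transiently transfected with multiplex GAL4-UAS reporter units including a human RARa–GAL4 chimera; 24 h compound exposure. Reporter mRNA quantified by RT-PCR, 6-FAM labeling and capillary electrophoresis; gain of signal versus DMSO.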

[15] = target: human RAR-related Orphan Receptor beta (RORb), RORB (gene 6096) (UniProt Q92753); experiment: ATG_RORb_TRANS: Attagene TRANS-FACTORIAL HepG2 Assay for human RAR-related Orphan Receptor beta (RORb) (AID 2283010; active = hit-call score of the fitted dose curve at least 0.9, where 1 is the maximum)
Outline: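 Multiplexed transcription-factor reporter assay: HepG2 cells transiently carrying NR-Gal4/GAL4-UAS constructs, 24 h treatment, mRNA quantified by RT-PCR plus capillary electrophoresis fluorescence; activity scored as induction over DMSO.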

[16] = target: human Thyroid Receptor alpha (THRa1), THRA (gene 7067) (UniProt P10827); experiment: ATG_THRa1_TRANS: Attagene TRANS-FACTORIAL HepG2 Assay for human Thyroid Receptor alpha (THRa1) (AID 2283014; active = hit-call score of the fitted dose curve at least 0.9, where 1 is the maximum)
Outline: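 First, HepG2 cells receive multiple GAL4-UAS reporter units and the chimeric receptor. They are then dosed for 24 h, after which RNA is reverse-transcribed, amplified, labelled, HpaI-cut and sized by capillary electrophoresis; gain relative to DMSO is scored.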

[17] = target: human Retinoic Acid Receptor beta (RARb), RARB (gene 5915) (UniProt P10826); experiment: ATG_RARb_TRANS: Attagene TRANS-FACTORIAL HepG2 Assay for human Retinoic Acid Receptor beta (AID 2283004; active = hit-call score of the fitted dose curve at least 0.9, where 1 is the maximum)
Outline: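 HepG2, transient MRTU transfection, NR–Gal4 chimera, 24 h treatment; RT-PCR plus CE fluorescence detection of reporter mRNA; gain of signal vs DMSO.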

[18] = target: human RAR-related Orphan Receptor gamma (RORg), RORC (gene 6097) (UniProt P51449); experiment: ATG_RORg_TRANS: Attagene TRANS-FACTORIAL HepG2 Assay for human RAR-related Orphan Receptor gamma (RORg) (AID 2283011; active = hit-call score of the fitted dose curve at least 0.9, where 1 is the maximum)
Outline: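 Activity is scored as increase in GAL4-UAS reporter mRNA over DMSO, detected by fluorescent RT-PCR and capillary electrophoresis in HepG2 cells transiently expressing a RORg-Gal4 chimera, 24 h after dosing.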

[19] = target: human Retinoid X Receptor beta (RXRb), RXRB (gene 6257) (UniProt P28702); experiment: ATG_RXRb_TRANS: Attagene TRANS-FACTORIAL HepG2 Assay for human Retinoid X Receptor beta (RXRb) (AID 2283013; active = hit-call score of the fitted dose curve at least 0.9, where 1 is the maximum)
Outline: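 After a 24 h incubation with test chemical, transfected HepG2 cells carrying NR-Gal4 fusions and GAL4-UAS reporter transcription units yield RNA whose reporter cDNA is FAM-labelled, HpaI-cut and sized by capillary electrophoresis; increases over DMSO are scored.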

Measured: AC50

E-selectin (Homo sapiens), sequence (P16581 whole entry, looked up): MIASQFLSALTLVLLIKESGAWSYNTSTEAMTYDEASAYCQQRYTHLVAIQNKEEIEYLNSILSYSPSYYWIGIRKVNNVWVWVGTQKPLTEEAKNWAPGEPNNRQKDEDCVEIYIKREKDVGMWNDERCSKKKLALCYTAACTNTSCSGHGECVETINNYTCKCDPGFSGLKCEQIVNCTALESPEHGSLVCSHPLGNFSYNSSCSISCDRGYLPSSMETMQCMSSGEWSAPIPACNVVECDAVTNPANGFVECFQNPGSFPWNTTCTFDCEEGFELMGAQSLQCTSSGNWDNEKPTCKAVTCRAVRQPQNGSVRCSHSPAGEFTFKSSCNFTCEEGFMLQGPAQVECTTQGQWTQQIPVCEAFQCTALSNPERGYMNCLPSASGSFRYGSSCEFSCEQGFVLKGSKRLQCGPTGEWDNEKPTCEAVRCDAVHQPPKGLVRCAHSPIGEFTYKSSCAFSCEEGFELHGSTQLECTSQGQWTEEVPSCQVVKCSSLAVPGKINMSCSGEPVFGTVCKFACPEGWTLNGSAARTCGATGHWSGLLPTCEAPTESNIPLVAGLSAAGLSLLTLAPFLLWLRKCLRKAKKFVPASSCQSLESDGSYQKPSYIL
Peroxisome proliferator-activated receptor gamma (Homo sapiens), sequence (P37231 whole entry, looked up): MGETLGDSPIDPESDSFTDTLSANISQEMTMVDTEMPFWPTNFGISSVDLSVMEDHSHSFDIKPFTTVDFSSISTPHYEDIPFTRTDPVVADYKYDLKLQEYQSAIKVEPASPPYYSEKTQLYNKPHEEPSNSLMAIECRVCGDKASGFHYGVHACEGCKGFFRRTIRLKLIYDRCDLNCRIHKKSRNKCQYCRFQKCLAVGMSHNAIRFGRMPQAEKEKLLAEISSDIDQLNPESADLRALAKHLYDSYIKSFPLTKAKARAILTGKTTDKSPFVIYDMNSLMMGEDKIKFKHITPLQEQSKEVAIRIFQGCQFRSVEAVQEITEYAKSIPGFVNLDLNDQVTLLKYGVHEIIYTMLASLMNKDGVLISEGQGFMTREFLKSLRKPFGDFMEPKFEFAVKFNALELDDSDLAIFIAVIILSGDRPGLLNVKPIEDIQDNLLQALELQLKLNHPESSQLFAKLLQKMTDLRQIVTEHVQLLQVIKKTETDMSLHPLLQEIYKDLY
human Retinoic Acid Receptor beta (RARb), RARB (gene 5915), sequence (P10826 whole entry, looked up, the tested form may be a part): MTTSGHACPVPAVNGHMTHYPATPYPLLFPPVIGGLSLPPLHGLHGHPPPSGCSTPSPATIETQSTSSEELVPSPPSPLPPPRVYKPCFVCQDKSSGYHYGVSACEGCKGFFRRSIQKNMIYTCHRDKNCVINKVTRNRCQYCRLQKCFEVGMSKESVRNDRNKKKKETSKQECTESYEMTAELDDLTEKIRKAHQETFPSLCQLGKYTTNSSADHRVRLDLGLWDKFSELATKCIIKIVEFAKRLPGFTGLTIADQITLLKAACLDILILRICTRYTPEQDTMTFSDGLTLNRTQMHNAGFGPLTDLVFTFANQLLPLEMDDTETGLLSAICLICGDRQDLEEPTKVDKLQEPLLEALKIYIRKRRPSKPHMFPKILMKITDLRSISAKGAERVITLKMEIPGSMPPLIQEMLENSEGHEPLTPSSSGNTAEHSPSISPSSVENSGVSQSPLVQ
human Thyroid Receptor alpha (THRa1), THRA (gene 7067), sequence (P10827 whole entry, looked up, the tested form may be a part): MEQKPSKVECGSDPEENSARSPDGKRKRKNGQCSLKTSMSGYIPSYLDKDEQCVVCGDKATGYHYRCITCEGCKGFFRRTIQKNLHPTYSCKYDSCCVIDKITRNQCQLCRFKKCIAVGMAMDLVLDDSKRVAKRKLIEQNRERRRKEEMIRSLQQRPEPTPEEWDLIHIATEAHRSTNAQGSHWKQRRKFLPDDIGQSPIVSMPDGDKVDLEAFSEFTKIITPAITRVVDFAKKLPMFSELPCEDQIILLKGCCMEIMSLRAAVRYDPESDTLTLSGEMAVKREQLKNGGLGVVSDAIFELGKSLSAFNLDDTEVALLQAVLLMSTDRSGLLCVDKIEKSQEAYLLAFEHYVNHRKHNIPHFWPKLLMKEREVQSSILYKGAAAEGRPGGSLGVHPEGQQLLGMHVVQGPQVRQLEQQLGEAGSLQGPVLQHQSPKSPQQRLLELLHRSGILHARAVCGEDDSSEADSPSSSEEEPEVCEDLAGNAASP
Retinoic acid receptor RXR-alpha (Homo sapiens), sequence (P19793 whole entry, looked up, the tested form may be a part): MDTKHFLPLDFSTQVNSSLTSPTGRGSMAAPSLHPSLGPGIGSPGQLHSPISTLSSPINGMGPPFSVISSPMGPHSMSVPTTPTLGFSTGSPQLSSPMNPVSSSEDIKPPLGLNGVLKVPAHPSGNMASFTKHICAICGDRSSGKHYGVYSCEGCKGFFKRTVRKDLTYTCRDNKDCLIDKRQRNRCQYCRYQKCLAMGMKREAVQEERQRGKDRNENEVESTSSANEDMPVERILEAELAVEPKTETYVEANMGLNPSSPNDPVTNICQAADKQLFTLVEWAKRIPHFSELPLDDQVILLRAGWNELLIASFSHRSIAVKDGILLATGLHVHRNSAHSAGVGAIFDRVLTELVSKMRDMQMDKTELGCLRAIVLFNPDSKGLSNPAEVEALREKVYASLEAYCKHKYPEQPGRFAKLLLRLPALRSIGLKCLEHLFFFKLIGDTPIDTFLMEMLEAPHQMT
human RAR-related Orphan Receptor gamma (RORg), RORC (gene 6097), sequence (P51449 whole entry, looked up, the tested form may be a part): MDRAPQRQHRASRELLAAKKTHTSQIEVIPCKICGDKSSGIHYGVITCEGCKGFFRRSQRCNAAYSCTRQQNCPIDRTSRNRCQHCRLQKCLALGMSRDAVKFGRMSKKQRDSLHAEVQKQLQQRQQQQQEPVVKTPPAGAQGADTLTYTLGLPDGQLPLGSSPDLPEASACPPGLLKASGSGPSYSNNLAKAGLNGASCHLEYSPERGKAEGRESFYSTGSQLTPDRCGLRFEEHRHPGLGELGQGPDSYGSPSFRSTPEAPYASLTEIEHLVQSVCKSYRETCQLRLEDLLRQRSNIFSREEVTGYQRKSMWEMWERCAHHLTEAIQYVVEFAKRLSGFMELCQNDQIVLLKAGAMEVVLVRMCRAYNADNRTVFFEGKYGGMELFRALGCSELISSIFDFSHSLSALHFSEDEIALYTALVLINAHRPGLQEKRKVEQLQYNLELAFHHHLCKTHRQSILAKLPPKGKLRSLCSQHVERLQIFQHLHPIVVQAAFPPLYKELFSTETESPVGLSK
human RAR-related Orphan Receptor beta (RORb), RORB (gene 6096), sequence (Q92753 whole entry, looked up, the tested form may be a part): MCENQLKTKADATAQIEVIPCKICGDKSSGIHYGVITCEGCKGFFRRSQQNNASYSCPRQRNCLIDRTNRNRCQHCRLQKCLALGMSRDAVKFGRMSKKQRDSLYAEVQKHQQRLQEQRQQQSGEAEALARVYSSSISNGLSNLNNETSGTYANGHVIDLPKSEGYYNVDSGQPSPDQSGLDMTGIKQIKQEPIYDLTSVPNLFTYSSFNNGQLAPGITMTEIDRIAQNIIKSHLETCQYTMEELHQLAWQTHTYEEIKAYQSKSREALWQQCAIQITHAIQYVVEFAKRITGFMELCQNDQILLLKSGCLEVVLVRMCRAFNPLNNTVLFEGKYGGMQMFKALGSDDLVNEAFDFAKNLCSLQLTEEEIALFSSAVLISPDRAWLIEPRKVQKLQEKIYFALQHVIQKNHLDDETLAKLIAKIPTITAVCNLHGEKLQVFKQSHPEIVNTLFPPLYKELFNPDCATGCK
human Retinoid X Receptor beta (RXRb), RXRB (gene 6257), sequence (P28702 whole entry, looked up, the tested form may be a part): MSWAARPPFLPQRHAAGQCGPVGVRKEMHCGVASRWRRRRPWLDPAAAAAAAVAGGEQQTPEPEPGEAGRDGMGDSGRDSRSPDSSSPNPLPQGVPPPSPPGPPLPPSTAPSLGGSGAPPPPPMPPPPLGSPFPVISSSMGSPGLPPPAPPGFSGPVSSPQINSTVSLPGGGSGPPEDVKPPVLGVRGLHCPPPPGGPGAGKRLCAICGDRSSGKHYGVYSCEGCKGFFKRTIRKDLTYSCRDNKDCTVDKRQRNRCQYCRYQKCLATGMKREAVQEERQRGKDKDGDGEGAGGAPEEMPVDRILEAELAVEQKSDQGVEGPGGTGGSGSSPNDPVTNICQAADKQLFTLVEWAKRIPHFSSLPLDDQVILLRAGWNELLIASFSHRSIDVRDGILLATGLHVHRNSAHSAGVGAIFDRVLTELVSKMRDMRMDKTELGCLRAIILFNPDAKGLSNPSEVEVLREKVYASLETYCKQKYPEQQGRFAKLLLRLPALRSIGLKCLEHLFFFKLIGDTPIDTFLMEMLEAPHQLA
human Vitamin D Receptor (VDR), VDR (gene 7421), sequence (P11473 whole entry, looked up, the tested form may be a part): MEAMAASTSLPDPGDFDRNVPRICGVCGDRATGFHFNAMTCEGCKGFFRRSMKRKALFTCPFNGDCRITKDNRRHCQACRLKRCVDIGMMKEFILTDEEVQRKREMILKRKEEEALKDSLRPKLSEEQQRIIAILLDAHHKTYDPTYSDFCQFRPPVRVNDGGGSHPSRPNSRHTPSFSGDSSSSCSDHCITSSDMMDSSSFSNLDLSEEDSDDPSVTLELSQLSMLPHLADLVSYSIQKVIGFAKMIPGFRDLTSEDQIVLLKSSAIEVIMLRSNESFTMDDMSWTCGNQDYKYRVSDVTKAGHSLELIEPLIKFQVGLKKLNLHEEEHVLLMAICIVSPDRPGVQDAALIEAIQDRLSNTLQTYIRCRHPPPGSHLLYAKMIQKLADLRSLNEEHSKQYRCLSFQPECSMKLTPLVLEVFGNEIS
Nuclear receptor subfamily 1 group I member 2 (Homo sapiens), sequence (O75469 whole entry, looked up, the tested form may be a part): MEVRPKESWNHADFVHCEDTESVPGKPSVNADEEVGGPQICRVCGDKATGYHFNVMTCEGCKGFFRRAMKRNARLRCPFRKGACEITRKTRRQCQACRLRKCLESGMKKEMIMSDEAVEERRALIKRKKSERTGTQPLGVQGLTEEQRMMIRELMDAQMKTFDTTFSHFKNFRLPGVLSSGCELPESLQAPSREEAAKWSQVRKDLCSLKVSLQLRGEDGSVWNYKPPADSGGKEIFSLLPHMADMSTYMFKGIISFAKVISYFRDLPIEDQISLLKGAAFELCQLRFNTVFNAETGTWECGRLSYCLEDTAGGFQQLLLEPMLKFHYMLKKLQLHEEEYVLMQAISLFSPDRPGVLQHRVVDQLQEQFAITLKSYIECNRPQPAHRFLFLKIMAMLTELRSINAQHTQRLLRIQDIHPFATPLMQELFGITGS

CC(C)=CCC/C(C)=C\CO
active: [3] 36.5 µM | [4] 8.73 µM
not listed: [14] | [15] | [16] | [17] | [18] | [19]
inactive: all other assays above

CC[C@H]1OC(=O)[C@H](C)[C@@H](O[C@H]2C[C@@](C)(OC)[C@@H](O)[C@H](C)O2)[C@H](C)[C@@H](O[C@@H]2O[C@H](C)C[C@H](N(C)C)[C@H]2O)[C@](C)(O)C[C@@H](C)C(=O)[C@H](C)[C@@H](O)[C@]1(C)O
not listed: [3] | [5] | [17] | [18] | [19]
inactive: all other assays above

O=C(O)CC(O)C(=O)O (centres undefined)
not listed: [2] | [3] | [13] | [14] | [15] | [16] | [18] | [19]
inactive: all other assays above

On1ccccc1=S
inactive: [15] | [18] | [5] | [16] | [11] | [13]
active: [1] 24 µM | [6] 18.3 µM | [7] 4.99 µM | [8] 28.8 µM | [9] 30.8 µM | [10] 12.9 µM | [12] 32 µM

O=P(OC(CCl)CCl)(OC(CCl)CCl)OC(CCl)CCl
active: [4] 0.377 µM | [19] 26 µM
not listed: [2] | [5] | [13] | [14] | [15] | [17] | [18]
inactive: all other assays above

CCOCCO
inactive: [1] | [17] | [6] | [7] | [8] | [9] | [10] | [11] | [12]

Cc1ccc(O)cc1
inactive: [1] | [2] | [6] | [7] | [8] | [9] | [10] | [11] | [12]

CCOC(=O)CC(CC(=O)OCC)(OC(C)=O)C(=O)OCC
active: [3] 52.3 µM
not listed: [15] | [17] | [18] | [19]
inactive: all other assays above

CC(C)CC(C)(O)C#CC(C)(O)CC(C)C (centres undefined)
active: [4] 11.9 µM
not listed: [3] | [13] | [14] | [15] | [17] | [18]
inactive: all other assays above

O=C(O)c1cccc(Oc2ccccc2)c1
active: [3] 59.8 µM
not listed: [2] | [4] | [5] | [14] | [15] | [19]
inactive: all other assays above

CCOCCOCCOCCO
not listed: [4] | [14] | [15] | [17] | [18] | [19]
inactive: all other assays above

CC/C(=C\C(=N/O)C(N)=O)C(C)[N+](=O)[O-] (centres undefined)
active: [3] 28.1 µM
not listed: [2] | [14] | [16] | [17] | [19]
inactive: all other assays above

Cn1c(=O)cc(Oc2ccc(F)cc2F)c2cnc(NCC(C)(C)O)nc21
active: [3] 6.3 µM | [8] 3.14 µM | [10] 3.11 µM | [11] 1.91 µM
not listed: [2] | [14] | [15] | [17] | [18] | [19]
inactive: all other assays above

CC(=O)OCCC(C)C
not listed: [3] | [4] | [5] | [13] | [14] | [16] | [17] | [18]
inactive: all other assays above

CC1=CC(=O)CC(C)(C)C1
inactive: [1] | [4] | [15] | [6] | [7] | [8] | [9] | [10] | [11] | [12]

CC(=O)OC[C@H]1O[C@@](COC(C)=O)(O[C@H]2O[C@H](COC(C)=O)[C@@H](OC(C)=O)[C@H](OC(C)=O)[C@H]2OC(C)=O)[C@@H](OC(C)=O)[C@@H]1OC(C)=O
not listed: [2] | [3] | [14] | [15] | [16] | [17] | [18] | [19]
inactive: all other assays above
